In ChEMBL document CHEMBL1961873, “Compounds: GSK PKIS; Assays: Nanosyn kinase panel” (2012):

How the values were obtained:
[1] = tested on: Epidermal growth factor receptor (Homo sapiens), P00533 [T790M]; conditions: at 1 µM
[2] = tested on: Epidermal growth factor receptor (Homo sapiens), P00533 [L858R,T790M]; conditions: at 0.1 µM
[3] = tested on: Epidermal growth factor receptor (Homo sapiens), P00533 [L858R,T790M]; conditions: at 1 µM
[4] = molecular target: Ephrin type-A receptor 2 (Homo sapiens) (UniProt P29317); conditions: at 0.1 µM
Sequence of Ephrin type-A receptor 2 (Homo sapiens) (P29317 whole entry): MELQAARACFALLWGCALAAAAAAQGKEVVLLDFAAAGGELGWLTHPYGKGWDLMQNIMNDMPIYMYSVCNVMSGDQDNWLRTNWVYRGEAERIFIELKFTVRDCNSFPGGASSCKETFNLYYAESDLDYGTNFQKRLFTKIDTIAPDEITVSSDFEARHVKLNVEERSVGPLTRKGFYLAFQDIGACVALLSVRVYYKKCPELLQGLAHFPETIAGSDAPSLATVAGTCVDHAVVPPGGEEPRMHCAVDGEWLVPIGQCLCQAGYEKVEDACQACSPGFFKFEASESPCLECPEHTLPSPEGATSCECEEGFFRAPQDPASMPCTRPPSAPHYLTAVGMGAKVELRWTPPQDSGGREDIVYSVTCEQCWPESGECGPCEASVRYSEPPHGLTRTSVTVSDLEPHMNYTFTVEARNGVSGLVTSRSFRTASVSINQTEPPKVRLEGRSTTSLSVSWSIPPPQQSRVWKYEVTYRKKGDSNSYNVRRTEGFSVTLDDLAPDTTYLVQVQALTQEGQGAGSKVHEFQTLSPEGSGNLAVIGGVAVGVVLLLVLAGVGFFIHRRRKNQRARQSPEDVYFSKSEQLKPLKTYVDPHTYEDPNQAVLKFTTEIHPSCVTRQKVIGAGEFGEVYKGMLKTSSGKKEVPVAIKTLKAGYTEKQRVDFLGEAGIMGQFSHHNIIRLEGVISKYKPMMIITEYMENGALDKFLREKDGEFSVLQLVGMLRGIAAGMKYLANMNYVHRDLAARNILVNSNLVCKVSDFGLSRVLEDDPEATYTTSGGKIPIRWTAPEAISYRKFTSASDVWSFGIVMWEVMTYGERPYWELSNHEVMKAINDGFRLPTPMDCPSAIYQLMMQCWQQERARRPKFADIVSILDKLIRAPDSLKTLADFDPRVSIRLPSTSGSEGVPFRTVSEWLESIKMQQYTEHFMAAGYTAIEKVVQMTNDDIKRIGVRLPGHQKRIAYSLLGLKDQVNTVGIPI

[5] = molecular target: Ephrin type-A receptor 2 (Homo sapiens) (UniProt P29317); conditions: at 1 µM
[6] = molecular target: T1, Ephrin type-A receptor 3 (Homo sapiens) (UniProt P29320); conditions: at 0.1 µM
T1 sequence (whole entry): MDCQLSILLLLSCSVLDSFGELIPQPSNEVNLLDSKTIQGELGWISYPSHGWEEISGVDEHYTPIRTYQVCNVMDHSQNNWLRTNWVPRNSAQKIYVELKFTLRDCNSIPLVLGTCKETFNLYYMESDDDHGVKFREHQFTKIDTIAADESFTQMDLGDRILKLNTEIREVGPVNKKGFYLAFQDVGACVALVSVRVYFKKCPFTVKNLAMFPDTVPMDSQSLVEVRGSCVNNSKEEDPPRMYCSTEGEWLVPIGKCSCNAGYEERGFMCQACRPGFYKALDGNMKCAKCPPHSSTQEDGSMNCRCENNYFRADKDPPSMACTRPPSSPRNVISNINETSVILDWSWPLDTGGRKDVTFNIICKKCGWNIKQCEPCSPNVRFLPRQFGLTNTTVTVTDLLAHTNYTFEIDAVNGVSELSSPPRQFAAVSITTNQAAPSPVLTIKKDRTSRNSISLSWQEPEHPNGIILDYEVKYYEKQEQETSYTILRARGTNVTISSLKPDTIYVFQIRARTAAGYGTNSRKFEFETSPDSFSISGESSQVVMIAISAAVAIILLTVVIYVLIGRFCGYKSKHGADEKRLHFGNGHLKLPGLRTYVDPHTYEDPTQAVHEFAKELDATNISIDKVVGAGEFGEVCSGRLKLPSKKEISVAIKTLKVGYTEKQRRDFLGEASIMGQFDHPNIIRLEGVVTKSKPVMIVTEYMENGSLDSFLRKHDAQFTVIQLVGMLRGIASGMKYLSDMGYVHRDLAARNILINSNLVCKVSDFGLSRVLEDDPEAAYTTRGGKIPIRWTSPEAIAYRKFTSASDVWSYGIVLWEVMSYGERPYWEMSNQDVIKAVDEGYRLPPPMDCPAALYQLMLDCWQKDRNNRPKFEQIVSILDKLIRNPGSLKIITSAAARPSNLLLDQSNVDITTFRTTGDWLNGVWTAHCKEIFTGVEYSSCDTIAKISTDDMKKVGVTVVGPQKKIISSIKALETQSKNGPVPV

[7] = molecular target: T1, Ephrin type-A receptor 3 (Homo sapiens); conditions: at 1 µM
[8] = molecular target: Ephrin type-A receptor 4 (Homo sapiens) (UniProt P54764); conditions: at 0.1 µM
Sequence of Ephrin type-A receptor 4 (Homo sapiens) (P54764 whole entry): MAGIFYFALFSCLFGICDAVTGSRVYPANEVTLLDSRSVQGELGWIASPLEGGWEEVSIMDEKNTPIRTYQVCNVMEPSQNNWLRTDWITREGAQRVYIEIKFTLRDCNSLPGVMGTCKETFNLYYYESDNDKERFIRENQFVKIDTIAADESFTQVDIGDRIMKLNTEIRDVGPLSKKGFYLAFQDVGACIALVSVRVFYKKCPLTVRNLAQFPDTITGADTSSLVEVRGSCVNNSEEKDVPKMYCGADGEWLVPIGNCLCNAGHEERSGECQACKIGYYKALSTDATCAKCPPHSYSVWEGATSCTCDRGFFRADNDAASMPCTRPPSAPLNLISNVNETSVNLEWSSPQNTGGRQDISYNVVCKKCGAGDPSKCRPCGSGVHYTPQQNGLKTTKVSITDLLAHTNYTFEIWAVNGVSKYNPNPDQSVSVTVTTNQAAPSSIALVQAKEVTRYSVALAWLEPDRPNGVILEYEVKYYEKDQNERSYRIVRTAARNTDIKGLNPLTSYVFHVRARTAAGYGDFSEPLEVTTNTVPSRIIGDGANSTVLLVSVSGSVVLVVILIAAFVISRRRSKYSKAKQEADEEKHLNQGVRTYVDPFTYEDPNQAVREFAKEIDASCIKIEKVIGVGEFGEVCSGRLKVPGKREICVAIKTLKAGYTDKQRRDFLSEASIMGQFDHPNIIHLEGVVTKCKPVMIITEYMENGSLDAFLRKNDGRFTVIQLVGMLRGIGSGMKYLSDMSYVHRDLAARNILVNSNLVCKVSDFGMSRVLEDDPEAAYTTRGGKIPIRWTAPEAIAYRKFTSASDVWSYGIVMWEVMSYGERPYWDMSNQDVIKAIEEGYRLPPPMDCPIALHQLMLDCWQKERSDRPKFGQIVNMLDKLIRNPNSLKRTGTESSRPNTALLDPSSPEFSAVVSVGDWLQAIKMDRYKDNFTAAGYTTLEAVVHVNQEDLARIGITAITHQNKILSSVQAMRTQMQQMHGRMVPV

[9] = molecular target: Ephrin type-A receptor 4 (Homo sapiens) (UniProt P54764); conditions: at 1 µM
[10] = molecular target: T2, Ephrin type-B receptor 2 (Homo sapiens) (UniProt P29323); conditions: at 0.1 µM
T2 sequence (whole entry): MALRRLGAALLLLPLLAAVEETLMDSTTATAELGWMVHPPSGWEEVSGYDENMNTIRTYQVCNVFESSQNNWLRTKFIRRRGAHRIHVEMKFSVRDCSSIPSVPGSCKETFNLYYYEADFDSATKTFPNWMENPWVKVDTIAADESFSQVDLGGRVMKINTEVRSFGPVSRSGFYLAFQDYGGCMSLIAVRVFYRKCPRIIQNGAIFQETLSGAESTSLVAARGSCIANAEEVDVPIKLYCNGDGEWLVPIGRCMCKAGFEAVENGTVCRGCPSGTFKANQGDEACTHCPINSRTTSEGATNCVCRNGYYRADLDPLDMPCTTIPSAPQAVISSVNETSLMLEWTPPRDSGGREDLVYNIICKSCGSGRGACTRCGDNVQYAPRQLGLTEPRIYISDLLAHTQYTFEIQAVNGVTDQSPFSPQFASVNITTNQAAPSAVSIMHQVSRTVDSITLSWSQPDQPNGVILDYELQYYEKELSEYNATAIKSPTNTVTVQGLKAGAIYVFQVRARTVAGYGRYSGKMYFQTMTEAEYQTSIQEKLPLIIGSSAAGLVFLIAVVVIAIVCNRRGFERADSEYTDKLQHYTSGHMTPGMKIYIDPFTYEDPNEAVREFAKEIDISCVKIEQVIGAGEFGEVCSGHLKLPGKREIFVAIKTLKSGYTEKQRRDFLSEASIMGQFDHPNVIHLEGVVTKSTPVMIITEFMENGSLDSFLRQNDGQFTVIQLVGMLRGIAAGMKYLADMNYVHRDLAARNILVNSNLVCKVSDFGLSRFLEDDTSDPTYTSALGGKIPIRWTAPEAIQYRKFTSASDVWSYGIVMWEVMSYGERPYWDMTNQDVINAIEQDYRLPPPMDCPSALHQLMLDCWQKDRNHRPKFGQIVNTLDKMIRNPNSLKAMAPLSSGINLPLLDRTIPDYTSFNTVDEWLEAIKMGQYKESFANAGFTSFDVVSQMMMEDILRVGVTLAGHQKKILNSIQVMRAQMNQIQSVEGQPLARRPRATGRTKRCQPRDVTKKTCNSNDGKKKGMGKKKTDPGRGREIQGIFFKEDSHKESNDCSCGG

[11] = molecular target: T2, Ephrin type-B receptor 2 (Homo sapiens); conditions: at 1 µM
[12] = molecular target: T3, Ephrin type-B receptor 3 (Homo sapiens) (UniProt P54753); conditions: at 0.1 µM
T3 sequence (whole entry): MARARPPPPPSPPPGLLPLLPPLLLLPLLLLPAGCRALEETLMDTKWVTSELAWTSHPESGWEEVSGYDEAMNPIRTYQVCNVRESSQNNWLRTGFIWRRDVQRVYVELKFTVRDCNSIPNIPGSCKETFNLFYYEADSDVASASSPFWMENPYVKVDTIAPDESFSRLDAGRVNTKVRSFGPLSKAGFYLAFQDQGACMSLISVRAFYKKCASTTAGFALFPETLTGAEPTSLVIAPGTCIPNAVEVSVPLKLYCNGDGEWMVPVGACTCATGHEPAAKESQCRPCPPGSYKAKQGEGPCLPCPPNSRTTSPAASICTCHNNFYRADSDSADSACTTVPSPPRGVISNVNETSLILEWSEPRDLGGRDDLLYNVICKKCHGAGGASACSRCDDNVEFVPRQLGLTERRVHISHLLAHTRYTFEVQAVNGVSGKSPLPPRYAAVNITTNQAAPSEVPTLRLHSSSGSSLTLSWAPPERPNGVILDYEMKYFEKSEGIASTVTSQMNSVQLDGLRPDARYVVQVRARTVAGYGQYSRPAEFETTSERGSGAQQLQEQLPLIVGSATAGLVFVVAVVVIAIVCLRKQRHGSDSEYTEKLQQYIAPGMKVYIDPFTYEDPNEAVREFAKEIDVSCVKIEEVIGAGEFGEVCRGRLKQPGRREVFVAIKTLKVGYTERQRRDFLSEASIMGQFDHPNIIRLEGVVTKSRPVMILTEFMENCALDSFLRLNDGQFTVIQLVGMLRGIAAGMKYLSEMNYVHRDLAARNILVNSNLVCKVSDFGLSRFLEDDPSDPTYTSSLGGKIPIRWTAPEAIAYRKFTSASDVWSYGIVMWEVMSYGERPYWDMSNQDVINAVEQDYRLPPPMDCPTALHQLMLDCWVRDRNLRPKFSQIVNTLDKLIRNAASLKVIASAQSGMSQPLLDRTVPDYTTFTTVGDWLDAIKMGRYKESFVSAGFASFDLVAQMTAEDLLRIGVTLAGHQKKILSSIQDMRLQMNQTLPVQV

[13] = molecular target: T3, Ephrin type-B receptor 3 (Homo sapiens); conditions: at 1 µM
[14] = molecular target: T4, Ephrin type-B receptor 4 (Homo sapiens) (UniProt P54760); conditions: at 0.1 µM
T4 sequence (whole entry): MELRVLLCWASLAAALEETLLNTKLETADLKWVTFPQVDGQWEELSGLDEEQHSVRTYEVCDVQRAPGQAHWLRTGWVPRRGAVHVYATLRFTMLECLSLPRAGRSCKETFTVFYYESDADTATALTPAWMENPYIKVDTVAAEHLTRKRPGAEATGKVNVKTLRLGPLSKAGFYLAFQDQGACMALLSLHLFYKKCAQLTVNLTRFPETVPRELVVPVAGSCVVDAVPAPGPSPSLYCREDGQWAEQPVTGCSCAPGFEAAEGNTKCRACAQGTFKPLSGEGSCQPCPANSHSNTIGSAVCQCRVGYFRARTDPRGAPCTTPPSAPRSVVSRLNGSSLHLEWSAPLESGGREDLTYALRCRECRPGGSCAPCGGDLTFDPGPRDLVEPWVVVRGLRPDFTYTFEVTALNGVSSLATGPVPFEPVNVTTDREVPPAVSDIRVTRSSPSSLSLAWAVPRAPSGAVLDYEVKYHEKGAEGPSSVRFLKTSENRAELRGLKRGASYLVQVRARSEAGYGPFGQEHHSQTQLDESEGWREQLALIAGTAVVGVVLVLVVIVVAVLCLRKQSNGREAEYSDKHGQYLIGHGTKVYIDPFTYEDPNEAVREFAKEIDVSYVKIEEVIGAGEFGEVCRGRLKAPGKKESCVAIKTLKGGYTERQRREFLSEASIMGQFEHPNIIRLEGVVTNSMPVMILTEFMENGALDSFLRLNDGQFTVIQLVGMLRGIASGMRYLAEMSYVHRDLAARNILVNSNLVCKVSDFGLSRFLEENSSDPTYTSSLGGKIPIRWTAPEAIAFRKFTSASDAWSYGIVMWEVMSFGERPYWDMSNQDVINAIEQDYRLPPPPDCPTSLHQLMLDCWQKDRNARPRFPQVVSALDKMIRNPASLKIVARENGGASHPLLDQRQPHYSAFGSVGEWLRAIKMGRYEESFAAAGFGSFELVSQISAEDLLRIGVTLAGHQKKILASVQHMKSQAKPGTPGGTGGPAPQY

[15] = molecular target: T4, Ephrin type-B receptor 4 (Homo sapiens); conditions: at 1 µM
[16] = molecular target: Receptor tyrosine-protein kinase erbB-2 (Homo sapiens) (UniProt P04626); conditions: at 0.1 µM
[17] = molecular target: Receptor tyrosine-protein kinase erbB-2 (Homo sapiens) (UniProt P04626); conditions: at 1 µM
[18] = molecular target: Receptor tyrosine-protein kinase erbB-4 (Homo sapiens) (UniProt Q15303); conditions: at 0.1 µM
Sequence of Receptor tyrosine-protein kinase erbB-4 (Homo sapiens) (Q15303 whole entry): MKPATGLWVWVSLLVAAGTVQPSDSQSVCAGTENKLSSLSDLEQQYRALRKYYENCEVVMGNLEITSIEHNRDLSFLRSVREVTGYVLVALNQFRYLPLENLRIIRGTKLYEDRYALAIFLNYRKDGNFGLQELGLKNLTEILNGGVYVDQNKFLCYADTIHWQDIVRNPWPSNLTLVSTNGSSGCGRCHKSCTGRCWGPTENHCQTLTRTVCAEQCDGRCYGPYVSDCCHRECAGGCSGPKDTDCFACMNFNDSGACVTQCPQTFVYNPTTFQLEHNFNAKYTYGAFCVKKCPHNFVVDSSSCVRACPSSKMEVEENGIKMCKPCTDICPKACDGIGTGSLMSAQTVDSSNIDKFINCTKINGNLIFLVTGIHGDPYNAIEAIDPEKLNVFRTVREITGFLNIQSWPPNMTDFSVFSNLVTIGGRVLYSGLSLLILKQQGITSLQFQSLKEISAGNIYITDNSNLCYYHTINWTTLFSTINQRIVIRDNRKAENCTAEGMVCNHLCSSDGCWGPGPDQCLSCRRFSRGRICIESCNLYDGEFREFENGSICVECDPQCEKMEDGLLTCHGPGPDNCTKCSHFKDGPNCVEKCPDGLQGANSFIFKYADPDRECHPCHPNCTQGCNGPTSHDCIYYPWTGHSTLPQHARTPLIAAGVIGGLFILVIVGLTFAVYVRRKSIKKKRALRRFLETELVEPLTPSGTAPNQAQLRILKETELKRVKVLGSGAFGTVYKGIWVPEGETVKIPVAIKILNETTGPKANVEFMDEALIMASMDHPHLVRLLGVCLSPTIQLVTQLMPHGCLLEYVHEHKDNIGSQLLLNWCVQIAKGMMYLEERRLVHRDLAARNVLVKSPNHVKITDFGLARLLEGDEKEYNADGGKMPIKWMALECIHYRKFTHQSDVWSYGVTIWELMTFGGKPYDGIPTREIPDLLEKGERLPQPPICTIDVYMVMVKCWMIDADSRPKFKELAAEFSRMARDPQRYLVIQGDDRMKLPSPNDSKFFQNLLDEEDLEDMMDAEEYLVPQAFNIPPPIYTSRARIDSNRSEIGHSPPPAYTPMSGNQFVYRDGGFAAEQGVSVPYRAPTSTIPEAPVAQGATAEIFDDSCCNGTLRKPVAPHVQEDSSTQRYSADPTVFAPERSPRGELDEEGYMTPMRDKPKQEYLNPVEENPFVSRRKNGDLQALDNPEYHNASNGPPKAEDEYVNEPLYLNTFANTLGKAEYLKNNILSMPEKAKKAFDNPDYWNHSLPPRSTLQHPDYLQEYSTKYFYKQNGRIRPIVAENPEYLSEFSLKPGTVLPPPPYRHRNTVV

[19] = molecular target: Receptor tyrosine-protein kinase erbB-4 (Homo sapiens) (UniProt Q15303); conditions: at 1 µM
[20] = molecular target: Tyrosine-protein kinase Fer (Homo sapiens) (UniProt P16591); conditions: at 0.1 µM;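 note: reported figures are averaged percent inhibition of FER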

Sequence of Epidermal growth factor receptor (Homo sapiens), P00533 [T790M] (P00533 whole entry T790M): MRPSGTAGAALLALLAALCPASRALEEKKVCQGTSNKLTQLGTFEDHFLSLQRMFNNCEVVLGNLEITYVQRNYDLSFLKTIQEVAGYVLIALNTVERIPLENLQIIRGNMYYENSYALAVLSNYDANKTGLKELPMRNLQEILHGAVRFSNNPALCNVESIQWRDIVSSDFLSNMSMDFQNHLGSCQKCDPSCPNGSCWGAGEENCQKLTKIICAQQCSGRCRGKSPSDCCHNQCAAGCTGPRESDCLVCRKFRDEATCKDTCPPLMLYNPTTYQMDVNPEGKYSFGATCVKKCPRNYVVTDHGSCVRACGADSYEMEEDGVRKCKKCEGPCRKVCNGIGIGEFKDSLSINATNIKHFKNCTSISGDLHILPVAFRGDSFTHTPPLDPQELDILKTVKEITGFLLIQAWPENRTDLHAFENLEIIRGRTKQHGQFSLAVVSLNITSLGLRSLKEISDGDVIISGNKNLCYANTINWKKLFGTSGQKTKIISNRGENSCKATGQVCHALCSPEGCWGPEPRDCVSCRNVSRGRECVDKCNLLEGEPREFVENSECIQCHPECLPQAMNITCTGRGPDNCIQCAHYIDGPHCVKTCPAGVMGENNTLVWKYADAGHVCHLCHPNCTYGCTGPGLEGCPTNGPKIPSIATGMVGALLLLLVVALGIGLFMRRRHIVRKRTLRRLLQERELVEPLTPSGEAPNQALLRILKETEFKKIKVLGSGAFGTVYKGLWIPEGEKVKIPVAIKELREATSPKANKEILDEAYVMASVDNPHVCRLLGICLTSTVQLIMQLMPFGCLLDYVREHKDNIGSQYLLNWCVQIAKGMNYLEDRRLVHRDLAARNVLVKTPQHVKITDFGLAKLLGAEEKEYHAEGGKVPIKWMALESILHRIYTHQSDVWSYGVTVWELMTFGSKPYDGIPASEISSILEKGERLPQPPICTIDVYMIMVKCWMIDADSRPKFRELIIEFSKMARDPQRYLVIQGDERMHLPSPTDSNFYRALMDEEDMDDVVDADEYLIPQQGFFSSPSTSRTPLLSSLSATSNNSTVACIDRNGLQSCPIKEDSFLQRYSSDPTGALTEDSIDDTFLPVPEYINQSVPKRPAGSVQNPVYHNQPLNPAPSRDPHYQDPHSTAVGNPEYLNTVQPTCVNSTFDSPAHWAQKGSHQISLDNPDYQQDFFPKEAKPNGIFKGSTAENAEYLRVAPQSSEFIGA

SMILES | inhibition [1] [%] | inhibition [2] [%] | inhibition [3] [%] | inhibition [4] [%] | inhibition [5] [%] | inhibition [6] [%] | inhibition [7] [%] | inhibition [8] [%] | inhibition [9] [%] | inhibition [10] [%] | inhibition [11] [%] | inhibition [12] [%] | inhibition [13] [%] | inhibition [14] [%] | inhibition [15] [%] | inhibition [16] [%] | inhibition [17] [%] | inhibition [18] [%] | inhibition [19] [%] | inhibition [20] [%]
Fc1ccc(Nc2nccc(-c3c(-c4ccc(C(F)(F)F)cc4)nn4ncccc34)n2)cc1F | 0.77 | -1.9 | 0.06 | 2.87 | 0.53 | 2.83 | 3.84 | 5.7 | 1.99 | 8.38 | 6.54 | 4.44 | 1.93 | 2.27 | 1.26 | -0.32 | -1.28 | 9.22 | 10.4 | 4.97
COc1cc(N2CCN(C(C)C)CC2)ccc1Nc1nc(Nc2cccc3ncccc23)c2cc[nH]c2n1 | 10.3 | 1.03 | 35.2 | -1.62 | -2.47 | 0.15 | 3.49 | 0.21 | 0.38 | 5.06 | 2.09 | 1.16 | 0.4 | 0.17 | 0.88 | -0.99 | 2.24 | -0.3 | 5.51 | 7.7
CC(C)c1ccc(-c2cc(-c3c[nH]nc3-c3ccccn3)ccn2)cc1 | 0.59 | -1.17 | -2.79 | -1.11 | -2.27 | 2.58 | 5.79 | 6.74 | 4.1 | 7.84 | 5.4 | 3.79 | 1.74 | 0.47 | 2.78 | 0.79 | -1.43 | 4.41 | 6.32 | 2.22
CS(=O)(=O)Nc1ccc(-c2cc(-c3ccccc3)cc(C(N)=O)c2N)cc1 | -0.33 | 1.11 | 1.75 | -3.41 | -2.62 | 0.48 | -0.2 | 1.75 | 4.07 | 6.68 | 5.3 | 0.56 | 2.36 | 0.54 | 0.87 | 1.08 | 6.84 | 4.73 | 11.9 | -2.85
COC(=O)Nc1nc2ccc(Oc3ccc(NC(=O)Nc4cc(C(F)(F)F)ccc4F)cc3)cc2s1 | -0.72 | 1.64 | -2.5 | 63.5 | 93.5 | 51.3 | 68.4 | 83.3 | 86.1 | 74.1 | 83.7 | 16.8 | 36.6 | 29.6 | 73 | -0.44 | -0.72 | 3.56 | 3.36 | 3.43
COc1ccc2ncn(-c3cc(O[C@H](C)c4ccccc4C(F)(F)F)c(C(N)=O)s3)c2c1 | -1.39 | -1.39 | -0.48 | -3.1 | -4.03 | 0.39 | 2.63 | 0.27 | 0.47 | 1.25 | 1.95 | 1.32 | 0.52 | -1.21 | 1.77 | -0.36 | -1.72 | 1.06 | 3.12 | 1.06
FC(F)(F)CNc1nccc(-c2cnn3ncccc23)n1 | 0.02 | -1.87 | 1.32 | 0.5 | -1.3 | 3.4 | 4.73 | 5.82 | 7.58 | 5.3 | 4.55 | 4.36 | 3.96 | 0.32 | 1.93 | 4.52 | 3.89 | 13.2 | 14 | 1.02
Cc1c2ccc(N(C)c3ccnc(Nc4cccc(S(N)(=O)=O)c4)n3)cc2nn1C | 3.28 | 2.62 | 13.1 | -1.48 | 2.19 | 0.79 | 2.97 | 8.51 | 14.2 | 5.88 | 23.3 | 3.38 | 0.55 | 0.19 | 10.3 | 1.55 | -3.44 | 5.59 | 12.1 | 25.1
COc1cc2c(cc1Nc1nc(Nc3cccc(F)c3C(N)=O)c3cc[nH]c3n1)N(C(=O)CN1CCN(C(C)C)CC1)CC2 | 27 | 1.09 | 47.3 | 1.37 | 0.53 | 1.47 | 0.43 | 3.76 | 4.41 | 2.75 | 3.39 | 1.98 | 0.18 | 1.3 | 2.98 | 2.36 | 3.48 | 16.9 | 59.7 | 8
